The target in test [1] is Fibroblast growth factor receptor 4 (Homo sapiens) (UniProt P22455). Conditions: at 1 µM.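 Note: reported figure is the averaged percent inhibition of FGFR4, from the GSK PKIS kinase screening panel.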
Test [2] deals with Tyrosine-protein kinase Fgr (Homo sapiens) (UniProt P09769). The following applies: at 0.1 µM.
The target is the same in test [3]. The following applies: at 1 µM.
Test [4] has as its target Vascular endothelial growth factor receptor 1 (Homo sapiens) (UniProt P17948). Conditions: at 0.1 µM.
The target is the same in test [5]. The following applies: at 1 µM.
In test [6] the target is Receptor-type tyrosine-protein kinase FLT3 (Homo sapiens) (UniProt P36888). The following applies: at 0.1 µM.
For test [7] the target is unchanged. The following applies: at 1 µM.
For test [8], the system named is T1, Receptor-type tyrosine-protein kinase FLT3 (Homo sapiens), P36888 [D835Y].
T1 sequence (whole entry): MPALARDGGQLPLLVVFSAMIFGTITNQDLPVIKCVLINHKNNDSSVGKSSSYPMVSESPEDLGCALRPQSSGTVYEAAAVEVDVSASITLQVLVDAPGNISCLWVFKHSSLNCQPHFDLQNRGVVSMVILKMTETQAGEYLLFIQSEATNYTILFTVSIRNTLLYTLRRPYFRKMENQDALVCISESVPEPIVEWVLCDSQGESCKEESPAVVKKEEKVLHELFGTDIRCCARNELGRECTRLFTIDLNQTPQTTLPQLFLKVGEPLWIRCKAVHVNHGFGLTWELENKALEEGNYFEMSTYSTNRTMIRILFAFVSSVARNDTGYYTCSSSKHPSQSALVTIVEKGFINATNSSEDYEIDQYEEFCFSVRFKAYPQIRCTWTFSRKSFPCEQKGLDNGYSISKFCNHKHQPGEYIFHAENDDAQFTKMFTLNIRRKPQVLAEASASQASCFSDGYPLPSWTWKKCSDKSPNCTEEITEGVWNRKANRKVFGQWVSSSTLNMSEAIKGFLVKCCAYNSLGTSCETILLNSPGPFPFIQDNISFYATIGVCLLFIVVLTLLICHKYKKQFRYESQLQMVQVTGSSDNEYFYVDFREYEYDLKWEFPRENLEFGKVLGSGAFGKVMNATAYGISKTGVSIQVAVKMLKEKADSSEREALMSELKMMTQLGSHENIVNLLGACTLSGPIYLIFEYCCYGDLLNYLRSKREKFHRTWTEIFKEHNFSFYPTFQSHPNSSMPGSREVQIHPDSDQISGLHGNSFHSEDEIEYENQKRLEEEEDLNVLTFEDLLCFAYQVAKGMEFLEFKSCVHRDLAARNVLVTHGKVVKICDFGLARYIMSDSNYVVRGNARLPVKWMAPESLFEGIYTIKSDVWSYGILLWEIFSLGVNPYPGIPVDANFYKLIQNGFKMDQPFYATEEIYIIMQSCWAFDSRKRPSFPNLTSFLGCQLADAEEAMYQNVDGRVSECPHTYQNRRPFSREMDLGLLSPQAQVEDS
Conditions: at 0.1 µM.

Test [9] concerns the target Non-receptor tyrosine-protein kinase TYK2 (Homo sapiens) (UniProt P29597). The following applies: at 1 µM.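 Note: values are mean percent inhibition of TYK2 kinase.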
For test [10], the target named is T2, Tyrosine-protein kinase receptor TYRO3 (Homo sapiens) (UniProt Q06418).
T2 sequence (whole entry): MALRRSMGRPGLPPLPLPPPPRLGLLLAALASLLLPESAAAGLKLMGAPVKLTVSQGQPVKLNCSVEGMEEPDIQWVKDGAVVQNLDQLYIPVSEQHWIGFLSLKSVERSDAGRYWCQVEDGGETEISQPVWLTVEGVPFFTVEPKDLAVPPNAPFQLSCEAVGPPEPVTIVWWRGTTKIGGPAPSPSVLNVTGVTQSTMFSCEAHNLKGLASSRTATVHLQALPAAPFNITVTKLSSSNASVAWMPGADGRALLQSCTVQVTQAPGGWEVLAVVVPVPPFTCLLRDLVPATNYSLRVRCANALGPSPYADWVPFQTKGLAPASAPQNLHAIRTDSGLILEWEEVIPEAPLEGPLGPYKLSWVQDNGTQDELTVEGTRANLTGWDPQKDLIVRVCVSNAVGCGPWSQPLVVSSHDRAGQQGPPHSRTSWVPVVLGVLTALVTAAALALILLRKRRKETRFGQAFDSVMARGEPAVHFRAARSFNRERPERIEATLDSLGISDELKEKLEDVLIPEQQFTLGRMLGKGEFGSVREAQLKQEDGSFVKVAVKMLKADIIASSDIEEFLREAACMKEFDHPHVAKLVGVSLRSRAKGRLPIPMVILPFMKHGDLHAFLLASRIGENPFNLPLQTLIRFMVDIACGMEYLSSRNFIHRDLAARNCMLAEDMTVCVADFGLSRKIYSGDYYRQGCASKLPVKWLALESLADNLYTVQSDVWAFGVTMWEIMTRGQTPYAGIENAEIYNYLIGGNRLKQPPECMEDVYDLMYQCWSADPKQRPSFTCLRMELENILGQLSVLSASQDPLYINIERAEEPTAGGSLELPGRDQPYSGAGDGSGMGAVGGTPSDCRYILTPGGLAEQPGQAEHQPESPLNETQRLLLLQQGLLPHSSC
The following applies: at 0.1 µM.

Test [11] deals with T2, Tyrosine-protein kinase receptor TYRO3 (Homo sapiens). The following applies: at 1 µM.
The target of test [12] is Tyrosine-protein kinase Yes (Homo sapiens) (UniProt P07947). Conditions: at 0.1 µM.
Chain of Tyrosine-protein kinase Yes (Homo sapiens) (P07947 2-543 limits assumed): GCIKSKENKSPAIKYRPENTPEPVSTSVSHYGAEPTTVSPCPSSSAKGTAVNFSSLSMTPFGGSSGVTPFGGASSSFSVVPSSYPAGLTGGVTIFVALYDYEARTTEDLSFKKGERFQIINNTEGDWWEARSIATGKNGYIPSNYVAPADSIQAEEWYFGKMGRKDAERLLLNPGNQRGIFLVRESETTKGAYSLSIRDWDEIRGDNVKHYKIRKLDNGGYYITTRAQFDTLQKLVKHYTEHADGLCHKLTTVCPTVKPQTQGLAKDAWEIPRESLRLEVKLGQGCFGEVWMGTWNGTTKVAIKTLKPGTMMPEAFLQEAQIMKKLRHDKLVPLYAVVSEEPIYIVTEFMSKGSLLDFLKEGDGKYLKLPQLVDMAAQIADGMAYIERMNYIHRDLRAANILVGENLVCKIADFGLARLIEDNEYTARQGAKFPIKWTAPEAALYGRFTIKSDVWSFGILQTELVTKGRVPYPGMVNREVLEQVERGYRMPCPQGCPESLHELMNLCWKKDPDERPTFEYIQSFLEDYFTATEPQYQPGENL
For test [13] the target is unchanged. Conditions: at 1 µM.
Test [14] addresses T3, Tyrosine-protein kinase ZAP-70 (Homo sapiens) (UniProt P43403).
T3 sequence (whole entry): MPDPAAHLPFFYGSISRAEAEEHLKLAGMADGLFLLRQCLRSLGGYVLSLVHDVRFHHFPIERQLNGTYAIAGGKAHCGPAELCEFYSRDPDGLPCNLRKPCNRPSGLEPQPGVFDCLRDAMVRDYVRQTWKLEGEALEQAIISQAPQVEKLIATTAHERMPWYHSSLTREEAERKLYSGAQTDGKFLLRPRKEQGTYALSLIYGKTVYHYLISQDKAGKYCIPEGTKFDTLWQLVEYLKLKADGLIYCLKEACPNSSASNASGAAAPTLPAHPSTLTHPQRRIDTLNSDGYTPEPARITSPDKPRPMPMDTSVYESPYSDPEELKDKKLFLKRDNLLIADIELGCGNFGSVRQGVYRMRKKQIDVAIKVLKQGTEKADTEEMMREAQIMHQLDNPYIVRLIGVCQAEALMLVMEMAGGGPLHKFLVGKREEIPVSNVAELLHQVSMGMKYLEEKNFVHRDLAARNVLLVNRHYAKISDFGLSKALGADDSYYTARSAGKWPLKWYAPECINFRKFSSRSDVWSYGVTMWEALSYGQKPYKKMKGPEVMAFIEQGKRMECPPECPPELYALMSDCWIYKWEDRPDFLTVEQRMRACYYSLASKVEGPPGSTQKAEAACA
The following applies: at 0.1 µM.

Test [15] deals with T3, Tyrosine-protein kinase ZAP-70 (Homo sapiens). Conditions: at 1 µM.
Test [16] deals with Serine/threonine-protein kinase B-raf (Homo sapiens) (UniProt P15056). Conditions: at 0.1 µM.
Chain of Serine/threonine-protein kinase B-raf (Homo sapiens) (P15056 whole entry): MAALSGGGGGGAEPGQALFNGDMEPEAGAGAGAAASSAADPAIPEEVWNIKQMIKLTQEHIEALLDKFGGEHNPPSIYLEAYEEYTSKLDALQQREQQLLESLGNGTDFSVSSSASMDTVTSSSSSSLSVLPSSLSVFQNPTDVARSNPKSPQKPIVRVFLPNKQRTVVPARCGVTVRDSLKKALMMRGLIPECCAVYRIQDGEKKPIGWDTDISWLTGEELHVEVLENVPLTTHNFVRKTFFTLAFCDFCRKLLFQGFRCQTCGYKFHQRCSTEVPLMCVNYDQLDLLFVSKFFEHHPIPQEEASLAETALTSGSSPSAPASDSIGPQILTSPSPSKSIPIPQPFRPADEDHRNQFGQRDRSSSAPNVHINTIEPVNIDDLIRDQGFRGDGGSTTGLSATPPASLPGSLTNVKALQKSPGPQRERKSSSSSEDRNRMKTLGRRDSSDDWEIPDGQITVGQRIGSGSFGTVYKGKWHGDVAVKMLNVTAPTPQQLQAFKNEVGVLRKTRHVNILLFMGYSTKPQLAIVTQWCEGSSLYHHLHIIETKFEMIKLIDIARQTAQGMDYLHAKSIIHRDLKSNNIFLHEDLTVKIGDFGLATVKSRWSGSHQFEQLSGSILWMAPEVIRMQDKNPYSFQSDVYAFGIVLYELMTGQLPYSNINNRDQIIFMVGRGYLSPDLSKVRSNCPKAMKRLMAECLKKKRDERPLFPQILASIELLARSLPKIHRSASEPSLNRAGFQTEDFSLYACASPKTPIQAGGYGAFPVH
Test [17] has the same target. The following applies: at 1 µM.
The subject of test [18] is Serine/threonine-protein kinase B-raf (Homo sapiens), P15056 [V600E]. Conditions: at 0.1 µM.
The test system is the same in test [19]. The following applies: at 1 µM.
In test [20] the target is RAF proto-oncogene serine/threonine-protein kinase (Homo sapiens) (UniProt P04049). The following applies: at 0.1 µM.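 Note: values are mean CRAF kinase inhibition from profiling of the GSK Published Kinase Inhibitor Set.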
Chain of RAF proto-oncogene serine/threonine-protein kinase (Homo sapiens) (P04049 whole entry): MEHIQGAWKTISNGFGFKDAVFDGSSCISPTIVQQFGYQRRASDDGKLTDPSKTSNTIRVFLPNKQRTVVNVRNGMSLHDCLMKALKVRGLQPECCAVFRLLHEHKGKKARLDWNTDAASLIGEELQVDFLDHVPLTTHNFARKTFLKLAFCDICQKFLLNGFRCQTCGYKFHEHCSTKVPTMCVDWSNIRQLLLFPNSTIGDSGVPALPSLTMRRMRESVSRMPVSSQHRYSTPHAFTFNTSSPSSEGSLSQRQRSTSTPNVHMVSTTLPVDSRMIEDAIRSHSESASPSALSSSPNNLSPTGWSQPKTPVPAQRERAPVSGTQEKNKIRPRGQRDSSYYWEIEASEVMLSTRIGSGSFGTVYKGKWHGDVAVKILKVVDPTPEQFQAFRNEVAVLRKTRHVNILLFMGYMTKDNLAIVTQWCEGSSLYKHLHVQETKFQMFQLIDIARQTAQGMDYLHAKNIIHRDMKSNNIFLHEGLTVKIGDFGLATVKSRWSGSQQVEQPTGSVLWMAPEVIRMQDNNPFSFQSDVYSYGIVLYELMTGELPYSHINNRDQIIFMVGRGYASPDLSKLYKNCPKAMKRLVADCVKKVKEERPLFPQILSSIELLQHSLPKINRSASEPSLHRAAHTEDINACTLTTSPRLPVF

Chain of Fibroblast growth factor receptor 4 (Homo sapiens) (P22455 22-802 limits assumed): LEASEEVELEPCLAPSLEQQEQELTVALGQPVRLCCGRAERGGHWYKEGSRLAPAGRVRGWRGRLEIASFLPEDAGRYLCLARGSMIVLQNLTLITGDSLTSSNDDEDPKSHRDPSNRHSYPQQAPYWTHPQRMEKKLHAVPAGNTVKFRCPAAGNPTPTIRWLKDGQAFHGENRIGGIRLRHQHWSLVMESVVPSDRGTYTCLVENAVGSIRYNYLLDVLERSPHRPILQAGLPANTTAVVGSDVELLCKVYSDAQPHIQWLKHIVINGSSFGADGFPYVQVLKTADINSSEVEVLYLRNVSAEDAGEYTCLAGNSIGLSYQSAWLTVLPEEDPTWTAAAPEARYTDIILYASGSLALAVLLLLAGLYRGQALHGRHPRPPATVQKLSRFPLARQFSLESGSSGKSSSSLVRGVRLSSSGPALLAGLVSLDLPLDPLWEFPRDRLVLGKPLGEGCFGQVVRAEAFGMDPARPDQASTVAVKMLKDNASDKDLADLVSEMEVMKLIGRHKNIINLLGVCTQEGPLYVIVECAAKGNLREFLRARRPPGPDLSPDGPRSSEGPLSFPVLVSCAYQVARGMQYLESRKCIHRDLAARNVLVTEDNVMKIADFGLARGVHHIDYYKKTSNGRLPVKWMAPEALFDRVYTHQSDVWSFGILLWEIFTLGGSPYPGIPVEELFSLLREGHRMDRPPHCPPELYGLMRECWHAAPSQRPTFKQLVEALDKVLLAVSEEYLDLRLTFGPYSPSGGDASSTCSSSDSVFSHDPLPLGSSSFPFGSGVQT
Chain of Vascular endothelial growth factor receptor 1 (Homo sapiens) (P17948 whole entry): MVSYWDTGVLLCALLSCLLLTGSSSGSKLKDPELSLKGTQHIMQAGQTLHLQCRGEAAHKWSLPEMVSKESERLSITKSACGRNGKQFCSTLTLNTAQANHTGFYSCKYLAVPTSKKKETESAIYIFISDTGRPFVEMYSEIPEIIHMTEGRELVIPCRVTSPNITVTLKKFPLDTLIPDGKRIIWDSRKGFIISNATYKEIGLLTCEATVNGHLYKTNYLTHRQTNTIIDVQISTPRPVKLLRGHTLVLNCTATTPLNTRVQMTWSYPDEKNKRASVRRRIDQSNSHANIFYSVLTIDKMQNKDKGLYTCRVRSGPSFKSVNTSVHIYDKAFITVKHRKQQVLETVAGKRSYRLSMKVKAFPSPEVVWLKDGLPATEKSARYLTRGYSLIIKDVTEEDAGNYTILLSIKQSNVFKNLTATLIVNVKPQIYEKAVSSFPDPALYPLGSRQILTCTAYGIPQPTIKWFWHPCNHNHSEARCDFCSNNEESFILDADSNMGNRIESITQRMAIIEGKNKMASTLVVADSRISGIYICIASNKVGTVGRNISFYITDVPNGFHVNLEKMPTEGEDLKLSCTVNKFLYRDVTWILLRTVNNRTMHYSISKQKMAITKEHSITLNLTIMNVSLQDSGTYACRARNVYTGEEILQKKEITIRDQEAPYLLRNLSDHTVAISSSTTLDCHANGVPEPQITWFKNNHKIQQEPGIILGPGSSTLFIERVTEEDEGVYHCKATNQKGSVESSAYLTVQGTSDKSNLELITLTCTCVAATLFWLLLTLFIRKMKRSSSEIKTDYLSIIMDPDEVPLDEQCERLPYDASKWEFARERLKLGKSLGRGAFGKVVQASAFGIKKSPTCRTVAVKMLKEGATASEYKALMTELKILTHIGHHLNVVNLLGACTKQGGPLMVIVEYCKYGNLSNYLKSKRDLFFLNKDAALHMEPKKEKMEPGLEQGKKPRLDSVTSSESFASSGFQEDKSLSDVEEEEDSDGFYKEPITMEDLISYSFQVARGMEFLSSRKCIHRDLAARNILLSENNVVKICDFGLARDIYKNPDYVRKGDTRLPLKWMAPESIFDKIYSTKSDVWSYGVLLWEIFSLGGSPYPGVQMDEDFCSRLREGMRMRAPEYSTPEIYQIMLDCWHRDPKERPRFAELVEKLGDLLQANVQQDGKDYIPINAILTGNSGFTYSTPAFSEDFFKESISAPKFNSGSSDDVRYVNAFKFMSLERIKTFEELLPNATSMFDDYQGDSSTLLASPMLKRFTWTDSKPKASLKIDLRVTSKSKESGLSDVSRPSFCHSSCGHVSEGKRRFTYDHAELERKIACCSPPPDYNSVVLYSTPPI
Chain of Tyrosine-protein kinase Fgr (Homo sapiens) (P09769 2-529 limits assumed): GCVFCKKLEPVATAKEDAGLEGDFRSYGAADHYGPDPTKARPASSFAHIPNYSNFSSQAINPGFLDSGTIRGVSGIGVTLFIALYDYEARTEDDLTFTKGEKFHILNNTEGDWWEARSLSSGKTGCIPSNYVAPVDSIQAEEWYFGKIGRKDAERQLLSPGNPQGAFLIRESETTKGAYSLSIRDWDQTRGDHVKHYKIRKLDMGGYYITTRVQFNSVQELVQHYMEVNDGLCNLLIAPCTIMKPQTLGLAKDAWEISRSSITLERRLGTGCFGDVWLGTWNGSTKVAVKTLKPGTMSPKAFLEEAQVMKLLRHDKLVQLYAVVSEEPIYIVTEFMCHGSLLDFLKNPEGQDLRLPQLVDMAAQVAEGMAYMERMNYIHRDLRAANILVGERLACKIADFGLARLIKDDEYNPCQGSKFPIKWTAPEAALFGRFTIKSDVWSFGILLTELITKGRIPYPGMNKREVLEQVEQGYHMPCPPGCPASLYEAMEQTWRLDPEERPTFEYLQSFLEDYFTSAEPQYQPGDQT
Chain of Serine/threonine-protein kinase B-raf (Homo sapiens), P15056 [V600E] (P15056 whole entry V600E): as the sequence (P15056 whole entry) above, with V600E counted along it

As for `COc1ccc(-c2cc3c(N)ncnc3o2)cc1`, the inhibition is -1.73% in test [1]; 1.49% in [2]; 7.14% in [3]; -0.2% in test [4]; 0.12% in test [5]; -0.73% in test [6]. The inhibition in test [7] is -0.84%; in test [8] it was -4.44%; in test [9], 3.74%; in test [10] it was -0.51%; in [11], 2.56%; in test [12] it was 0.83%. In addition, the inhibition in test [13] is 6.69%; in test [14] it was -2.99%; in [15], -0.14%; in test [16], -1.18%; in test [17], -0.19%; in test [18] it was -0.23%. Moreover, the inhibition was found to be 1.67% in [19] and 1.23% in [20].
On to `CC(=O)NCc1cccc(C#Cc2cncnc2Nc2ccc(OCc3cccc(F)c3)c(Cl)c2)c1`, for which the inhibition in test [1] was -0.23%; in test [2], -0.22%; in test [3], 4.83%; in test [4], -0.55%; in test [5], 0.27%; in test [6], 0.26%. The inhibition in [7] was -1.41%; in [8] it was -0.58%; in test [9], 2.95%; in test [10] it was 1.2%; in test [11] it was 0.4%; in test [12], 0.55%. The inhibition was 6.04% in test [13]; -1.79% in test [14]; 2.22% in test [15]; 1.06% in test [16]; 1.33% in test [17]; 3.3% in test [18]. Further, the inhibition in [19] worked out at 0.73%; in test [20] it was 4.54%.
In the case of `[O-][S+]1CCN(Cc2ccc(-c3ccc4ncnc(Nc5ccc(OCc6cccc(F)c6)c(Cl)c5)c4c3)o2)CC1`, the inhibition in test [1] is 0.31%; in test [2], 3.65%; in test [3], 6.21%; in test [4] it was 0.35%; in test [5] it was -0.47%; in [6] it was 4.64%. The inhibition in [7] was 5.03%; in test [8] it was 1.35%; in test [9], -4.3%; in test [10], 3.67%; in test [11], 18.8%; in [12], 6.03%. For the same compound, the inhibition in [13] amounted to 21.1%; in test [14], 0.38%; in test [15], 3.57%; in test [16] it was 6.54%; in test [17], 8.02%; in test [18], 5.36%. Also, the inhibition in test [19] is 5.17%; in test [20] it was -0.6%.
As to `Nc1nc(-c2cccc(Cl)c2)c(-c2ccc3ncccc3n2)s1`, the inhibition in [1] is 2.06%; in [2], 4.53%; in [3], 4.6%; in test [4], 0.88%; in test [5] it was 3.45%; in [6], 2.09%. For the same compound, the inhibition in test [7] is 2%; in test [8], -4.43%; in test [9] it was -0.72%; in test [10] it was 3.62%; in test [11], 5.98%; in test [12] it was 4.06%. In addition, the inhibition was found to be 18.4% in test [13]; 4.31% in test [14]; 3.94% in test [15]; 7.17% in [16]; 9.65% in test [17]; 7.28% in test [18]. Besides, the results for the inhibition in test [19] and in test [20] were 8.63% and -1.17%, respectively.
`N#Cc1c(NC(=O)c2ccc(F)cc2)sc2c1CCCC2`: the inhibition was 1.31% in test [1]; 2.11% in [2]; 1.83% in [3]; 0.3% in test [4]; 1.63% in test [5]; -2.18% in test [6]. Further, the inhibition is 0.66% in test [7]; -4.75% in test [8]; -1.49% in test [9]; 0.28% in test [10]; 2.87% in [11]; 0.59% in test [12]. In addition, the inhibition in test [13] stood at 4.07%; in test [14], 1.26%; in [15], 2.47%; in test [16], 1.72%; in test [17] it was 3.03%; in test [18], 1.04%. The inhibition in test [19] was 2.86%; in [20], -3.13%.
`COc1cc(Nc2nccc(Nc3ccc4c(C)n[nH]c4c3)n2)cc(OC)c1OC`: the inhibition in test [1] was 2.48%; in [2] it was 18.2%; in [3], 57.5%; in test [4], 38.3%; in [5] it was 88%; in test [6] it was 57.8%. For the same compound, the inhibition in [7] is 90.3%; in test [8], 52.4%; in test [9] it was 33.3%; in [10], 5.01%; in test [11], 27.9%; in test [12], 28.4%. Further, the inhibition was determined as 70.7% in test [13]; 9.11% in test [14]; 32.7% in test [15]; 1.16% in [16]; 9.2% in test [17]; 2.09% in [18]. Also, the inhibition in test [19] is 7%; in [20], -7.99%.
